Results on 42 sequences are retold here after article PMC7819943, “Rice protein-binding microarrays: a tool to detect cis-acting elements near promoter regions in rice”.

Whole data set: some 39,000 sequences, median “fluorescence intensity (a.u.)” near 4,300, cut for the highest 2% near 39,000. Many of the other results were omitted from the sample, so the highest values are more common in it than they were.

For this assay, the target named is T1, OsSMF1 (Oryza sativa, UniProt Q6ZLB0 1-436).
T1 sequence: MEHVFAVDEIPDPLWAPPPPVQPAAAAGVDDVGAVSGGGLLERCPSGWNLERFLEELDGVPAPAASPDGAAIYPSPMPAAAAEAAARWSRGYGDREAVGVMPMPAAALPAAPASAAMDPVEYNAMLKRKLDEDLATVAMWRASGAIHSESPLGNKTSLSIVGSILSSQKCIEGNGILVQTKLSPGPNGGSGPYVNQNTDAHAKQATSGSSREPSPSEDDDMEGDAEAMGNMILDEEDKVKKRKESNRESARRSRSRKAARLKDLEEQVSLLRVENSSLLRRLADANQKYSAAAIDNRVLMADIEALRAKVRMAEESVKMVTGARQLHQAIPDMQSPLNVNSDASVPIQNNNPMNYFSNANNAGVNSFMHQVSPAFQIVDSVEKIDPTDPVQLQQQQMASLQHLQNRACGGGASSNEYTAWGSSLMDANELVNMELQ
Nature of the assay: protein-binding microarray (RPBM); PBS, 2% BSA, 51.3 ng/ul salmon testes DNA, 50 uM zinc acetate, 200 nM TF, 25 C, 1 h; high values mean tight binding. The conditions noted are these: protein: recombinant; tags: N-terminal polyhistidine and DsRed monomer fusion (pET32a); chain copies: 2; label: CyDye5-dUTP incorporated in the synthesized complementary strand; 3' TTTTT single-stranded linker to array surface; dsDNA, one strand shown. Summed up: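 Binding signal is defined as the fluorescence intensity of each feature in arbitrary units, read on an Axon 4000B scanner. Transcription factors with N-terminal polyhistidine and DsRed fusions came from E. coli BL21-CodonPlus and were purified on Ni–NTA. They were incubated at 200 nM for 1 h at 25 °C on a custom Agilent array that had been made double-stranded with Cy5-dUTP, with 50 µM zinc acetate present, and the array was washed.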
Take “GATTCGTCTCGCGATTTCCATTCAAACTGTGCAATTAGTTCGGAGTCACCTAGTGCAG”: the binding signal is 28000 fluorescence intensity (a.u.).
“ATTAGTATTCCCTCCCATCATTAATATATGACGTTAGTGTCGGAGTCACCTAGTGCAG”: the binding signal is 4550 fluorescence intensity (a.u.).
Take “CATAATTTTAGGTATCGCTAGGATTTAATTTACACTGTAGCGGAGTCACCTAGTGCAG”: the binding signal was 3370 fluorescence intensity (a.u.).
Turning to “CACGAGCTGGTGGGCATCGAGGACTCCACACACGCGCATCCGGAGTCACCTAGTGCAG”, the binding signal is 42800 fluorescence intensity (a.u.).
With “GTCCCCTGTTGCACTTAGATATTTAACTTTGTTAAGGATTCGGAGTCACCTAGTGCAG” the figure was 4820 fluorescence intensity (a.u.); with “CTCTCCTCCTTTCTTCTCCAAGTCAACAGTTCCTACGCTACGGAGTCACCTAGTGCAG”, 3360 fluorescence intensity (a.u.).
With “ACCACCACCACCACCATCGCACTCCCAACTCCCAAGCCGCCGGAGTCACCTAGTGCAG”, the binding signal was 3760 fluorescence intensity (a.u.).
On to “CGCAGTTGCTTCTGCAAAAGAGATTGATGACAAGGATCACCGGAGTCACCTAGTGCAG”, for which the binding signal was 3530 fluorescence intensity (a.u.).
In the case of “GCTCGCCGGCCTCACCCTCAATACATGGTGATTCATCCGGCGGAGTCACCTAGTGCAG”, the binding signal is 3660 fluorescence intensity (a.u.).
With “CGCGACACGACACGACACGACACGACGGCACGAGCCCACCCGGAGTCACCTAGTGCAG” the figure was 4540 fluorescence intensity (a.u.).
“ATTTGGGATGTCTTTATCTCATCCAATTAATCCACGGATACGGAGTCACCTAGTGCAG”: the binding signal was 49200 fluorescence intensity (a.u.).
With “GCATGCTCTCCGTGCCGTATGCGCTGTCGTAGGGCAGGTGCGGAGTCACCTAGTGCAG”, the binding signal is 3760 fluorescence intensity (a.u.).
For the sequence “ACCAACCAACCAACCAACCAACCAAGCCTCCCAACTCCATCGGAGTCACCTAGTGCAG”, the binding signal is 3810 fluorescence intensity (a.u.).
For “CACTCTCCTCCTACACTGCATGCTGCTGCTGACGTGGCTCCGGAGTCACCTAGTGCAG”, the binding signal was 24900 fluorescence intensity (a.u.).
Then “AAAATAATTAAAATAGTACGAGTAGATTCACACAAGATCTCGGAGTCACCTAGTGCAG”, with 39900 fluorescence intensity (a.u.); and “CCTTGCCGCCGGCCAATTTATTGACTCACCGAGAAGTTTGCGGAGTCACCTAGTGCAG”, with 5600 fluorescence intensity (a.u.).
As for “GAGGGTTCTTGATGCGTGACCTGATGCGGGAGGCGTATTGCGGAGTCACCTAGTGCAG”, the binding signal was 39200 fluorescence intensity (a.u.).
“TCGTCGCCCACTGCCACCGCTGACGTCACCGCACTCTCGCCGGAGTCACCTAGTGCAG”: the binding signal is 30500 fluorescence intensity (a.u.).
On to “AGCACTACTCCAACGCAGCAACCAACACGTACCTCCACATCGGAGTCACCTAGTGCAG”, for which the binding signal was 6420 fluorescence intensity (a.u.).
With “ATGCACACACATACAACGAAAACCAGAGATCAACAGGTGCCGGAGTCACCTAGTGCAG” the figure was 45100 fluorescence intensity (a.u.).
As to “CCTTTTATCCGCTCTACGGACGCAGTCCACGTCAGCCGACCGGAGTCACCTAGTGCAG”, the binding signal was 39200 fluorescence intensity (a.u.).
With “GGCGGCCACGGGCTCCGGCGGAGGGCGGCGTGGTGGCGGCCGGAGTCACCTAGTGCAG” the figure was 14400 fluorescence intensity (a.u.); with “AAGAAGAAGACGACGACGTGGCGAGCCAAGTAGCAGCAAACGGAGTCACCTAGTGCAG”, 3620 fluorescence intensity (a.u.); with “TGTTGATGGCGTCATTATTTACATGGTATGGTGCATTTGGCGGAGTCACCTAGTGCAG”, 14600 fluorescence intensity (a.u.).
On to “TATTTAAGTCAGTACTAAAGCACACATGTACAAATTTTACCGGAGTCACCTAGTGCAG”, for which the binding signal was 4160 fluorescence intensity (a.u.).
For the sequence “GTAGAATTATAAAATATATTGTGTACACAATAGGTTTATGCGGAGTCACCTAGTGCAG”, the binding signal was 3330 fluorescence intensity (a.u.).
As for “CCATGTTCCCAACCCCTCTCCCTCATTTTCCACGCGTATGCGGAGTCACCTAGTGCAG”, the binding signal was 3650 fluorescence intensity (a.u.).
Turning to “GAGTTGTGCAGCCAAGTCAGCTGCACATGGGGAACAAGCGCGGAGTCACCTAGTGCAG”, the binding signal was 6520 fluorescence intensity (a.u.).
On to “TGGATTACTCATAATGATTATGTCATATAGGTGATGTTGCCGGAGTCACCTAGTGCAG”, for which the binding signal is 3440 fluorescence intensity (a.u.).
On to “TCCTTGTCGCGCTGCCATCGCCACCCAATGCCATCGAGCTCGGAGTCACCTAGTGCAG”, for which the binding signal is 49600 fluorescence intensity (a.u.).
In the case of “ATATTCATATGACATGACACGTAAATGTCACGTAGGATATCGGAGTCACCTAGTGCAG”, the binding signal was 3700 fluorescence intensity (a.u.).
Turning to “TCATCATCAAGACTGAGTCACTGACACGTGTGCACCTATGCGGAGTCACCTAGTGCAG”, the binding signal is 27900 fluorescence intensity (a.u.).
For “TTGAGTCAGTAGTGTTGACAACGGTCAAGGTGCCACGTCACGGAGTCACCTAGTGCAG”, the binding signal is 26100 fluorescence intensity (a.u.).
Then “ATCCTGTCACGGTCAGCCACGTCGCGGAGGGCAGTGCGACCGGAGTCACCTAGTGCAG”, with 4580 fluorescence intensity (a.u.); and “ATAATGAACAATTTCTTTCCAAGCTACATGTAGACCAGAGCGGAGTCACCTAGTGCAG”, with 40100 fluorescence intensity (a.u.).
Turning to “AAGAGTCGGGTTGTGCTGACCCAAAAGCACGACAGCCCATCGGAGTCACCTAGTGCAG”, the binding signal was 3250 fluorescence intensity (a.u.).
For the sequence “AACGGGGCCTCGTAGCAACAGCTCTGACGCACGTGACCTCCGGAGTCACCTAGTGCAG”, the binding signal is 5400 fluorescence intensity (a.u.).
For “GCAGTCTTGTAGTCTCGTGCACCAATCGTCGCGCCGCGGCCGGAGTCACCTAGTGCAG”, the binding signal is 22300 fluorescence intensity (a.u.).
Then “AATCTCGGTGCTGAGTGGACATGAATGAATGATGGAATCTCGGAGTCACCTAGTGCAG”, with 4150 fluorescence intensity (a.u.).
Turning to “ACCAACGAACGGACGCTGTCATGTCACCTCTCTTAATCTTCGGAGTCACCTAGTGCAG”, the binding signal is 3740 fluorescence intensity (a.u.).
In the case of “ACAGGGTTGCCAAGCTCTTACTCAACCTAAACCACCAGAACGGAGTCACCTAGTGCAG”, the binding signal was 3200 fluorescence intensity (a.u.).
Regarding “GCTGAGCTGAGCTGATATGATCAACACAGTGCAGACTTGGCGGAGTCACCTAGTGCAG”, the binding signal was 3710 fluorescence intensity (a.u.).
